Measurements published in publication PMC4552634, “A New Set of Chemical Starting Points with Plasmodium falciparum Transmission-Blocking Potential for Antimalarial Drug Discovery” (PLoS ONE, 2015).
In all, about 13,000 compounds went through this assay and about 3,200 (25%) showed an effect of 50% or more. The list shows a part of the results.

Each compound was assayed on P. falciparum stage V gametocytes. Conditions: 48 h, 5 µM; inhibitor.
Design: BacTiter-Glo ATP luminescence viability of purified stage V gametocytes in 384-well plates, per cent inhibition versus DMSO

First: O=c1cc(NCCCNCc2ccc(Cl)c(Cl)c2)[nH]c2ccc(Oc3ccccc3)cc12 [TCMDC-139409]
Second: O=c1cc(NCCCNCc2ccc(Cl)c(Cl)c2)[nH]c2cc(F)cc(F)c12 [TCMDC-139408]
The “% Inhibition” value of the first is higher: 3.988% for the first, -8.545% for the second.

First: CCN(CC)CCCC(C)N=C(Nc1ccc(C#N)cc1O)Nc1ccccc1Br (stereo not shown) [TCMDC-140130]
Second: O=[N+]([O-])c1ccc2c(c1)c1ccccc1n2Cc1ccccc1O [TCMDC-124344]
The “% Inhibition” value of the first is lower: 34.96% for the first, 66.38% for the second.

First: COc1ccccc1CNC(=O)c1nn(-c2ccc(Cl)cc2)c(=O)c2ccccc12 [TCMDC-125601]
Second: COc1ccccc1CCCN1C(=O)C(c2ccccc2)(c2ccccc2)N=C1N [TCMDC-136504]
The “% Inhibition” value of the first is higher: -3.161% for the first, -6.463% for the second.

First: CCCc1ccc(S(=O)(=O)NC2CCN(c3ccnc(Nc4ccc(OC)cc4)n3)C2)cc1 (stereo not shown) [TCMDC-133613]
Second: Cc1cc(N[C@@H](Cc2ccccc2)C(=O)NC2CCCC2)nc(NCCc2ccc(F)cc2)n1 [TCMDC-134784]
The “% Inhibition” value of the first is lower: 30.72% for the first, 110% for the second.

Going from O=C(NCC1CCC(C(=O)NCCc2ccc(Cl)c(Cl)c2)CC1)c1ccc(O)c(-c2ccc(Cl)c(Cl)c2)c1 (stereo not shown) [TCMDC-140893] to COCCCNC(=O)C1CCN(C(c2ccc(Cl)cc2)c2ccc(Cl)cc2)CC1 [TCMDC-135521], the “% Inhibition” value falls from 30.85% to -10.75%.

Compared with COc1ccc(NC(=O)Nc2cc(C)nc3cccnc23)cc1Cn1ccnc1 [TCMDC-140647], CC(CN(C)C)C(=O)Nc1cccc(-c2ccc(-c3nc4ccc(F)cc4[nH]3)cc2)c1 (stereo not shown) [TCMDC-137106] is lower in “% Inhibition” value: -24.24% for the first, -31.14% for the second.

First: O=C(c1cc(-c2ccccc2)n[nH]1)N1CCN(S(=O)(=O)c2ccc(Cl)s2)CC1 [TCMDC-124697]
Second: CC(=O)c1ccc(N2CCN(CCC3(c4ccc(Cl)c(Cl)c4)COCN(C(=O)c4ccccc4)C3)CC2)cc1 (stereo not shown) [TCMDC-141761]
The “% Inhibition” value of the first is higher: 44.38% for the first, 30.09% for the second.

Going from Cc1cc(Cc2ccc(S(=O)(=O)c3cc4c(cc3O)CCN(C)CC4)cc2)ccc1Cl [TCMDC-135485] to Cc1cccc2nc(-c3ccc(-c4cccc(C(=O)NCCN5CCCC5)c4)s3)[nH]c12 [TCMDC-132317], the “% Inhibition” value falls from 17.27% to 13.21%.

Compared with O=[N+]([O-])c1ccc2c(-c3ccccc3)c(-c3ccccc3)n(O)c2c1 [TCMDC-137050], Cc1nc2ccc([N+](=O)[O-])cc2c(=O)n1OCc1ccccc1 [TCMDC-131598] is higher in “% Inhibition” value: 9.077% for the first, 18.76% for the second.

First: Cc1ccc(C(=O)Nc2ccc(F)c(F)c2F)cc1S(=O)(=O)N1CCCCC1 [TCMDC-124324]
Second: O=C1NC(c2ccc(N3CCCCCC3)cc2)Nc2ccccc21 (stereo not shown) [TCMDC-125058]
The “% Inhibition” value of the first is lower: 19.7% for the first, 38.08% for the second.

First: CC(C)(C)c1ccccc1OCCCON1C(N)=NC(N)=NC1(C)C [TCMDC-131751]
Second: CC(C)(C)c1ccc(OCCCON2C(N)=NC(N)=NC2(C)C)c(C(C)(C)C)c1 [TCMDC-131308]
The “% Inhibition” value of the first is lower: 48.16% for the first, 56.27% for the second.

Compared with CCCc1cc(OCCCOc2ccccc2)ccc1OCCCON1C(N)=NC(N)=NC1(C)C [TCMDC-131328], CCCc1cc(C)ccc1OCCCON1C(N)=NC(N)=NC1(C)C [TCMDC-131320] is lower in “% Inhibition” value: 103.6% for the first, 40.89% for the second.

Compared with CC1(C)N=C(N)N=C(N)N1OCCCCOc1ccc(Cl)cc1C1CCCCC1 [TCMDC-131659], CC1(C)N=C(N)N=C(N)N1OCCCOc1cc(Cl)ccc1Cl [TCMDC-131679] is lower in “% Inhibition” value: 106.8% for the first, 20.73% for the second.

First: CC1(C)N=C(N)N=C(N)N1OCCCCOc1ccccc1 [TCMDC-131658]
Second: CCOC(=O)c1cc(Cl)ccc1OCCCON1C(N)=NC(N)=NC1(C)C [TCMDC-131705]
The “% Inhibition” value of the first is higher: 4.25% for the first, -0.9845% for the second.

First: CC1(C)N=C(N)N=C(N)N1OCCCOc1cc(Cl)c(Cl)cc1Cl [TCMDC-137301]
Second: COc1cc(NC(=O)N2CCOC(CCN3CCC(c4ccccc4)CC3)(c3ccc(Cl)c(Cl)c3)C2)cc(OC)c1 (stereo not shown) [TCMDC-135343]
The “% Inhibition” value of the first is higher: -2.55% for the first, -16.83% for the second.

Going from COC(=O)Cn1c(C2CCN(CC3CCC(NC(=O)/C=C/c4ccc(Cl)c(Cl)c4)CC3)CC2)nc2ccccc21 (stereo not shown) [TCMDC-140297] to O=C(c1ccccc1)N1COCC(CCN2CCC(N3CCCC3)CC2)(c2ccc(Cl)c(Cl)c2)C1 (stereo not shown) [TCMDC-141760], the “% Inhibition” value rises from -20.25% to 43.61%.

First: OC(CNCc1ccccc1OC(F)F)c1cccc(C(F)(F)F)c1 (stereo not shown) [TCMDC-140395]
Second: CC(CN1CCN(C)CC1)C(=O)Nc1cccc(-c2ccc(-c3nc4ccc(C(F)(F)F)cc4[nH]3)cc2)c1 (stereo not shown) [TCMDC-137152]
The “% Inhibition” value of the first is lower: 21.35% for the first, 80.48% for the second.

First: c1ccc(COc2ccc(COc3ccc(Cn4ccnc4)cc3)cc2)cc1 [TCMDC-136714]
Second: Cc1cc(N[C@@H](Cc2ccccc2)C(=O)NC2CCCC2)nc(NCCOc2ccccc2)n1 [TCMDC-134755]
The “% Inhibition” value of the first is lower: 11.69% for the first, 31.62% for the second.

Compared with O=C(Nc1ccc(N2CCC(Nc3ccccn3)CC2)cc1)c1cnc(Cl)c(Cl)c1 [TCMDC-134629], COc1ccc2nccc([C@@H](O)CN3CCC(NCCNc4ccccn4)CC3)c2c1 [TCMDC-140562] is higher in “% Inhibition” value: 28.05% for the first, 28.84% for the second.

First: Cc1cc(N[C@@H](CC(C)C)C(=O)NC2CCCC2)nc(NCCc2ccc(F)cc2)n1 [TCMDC-134791]
Second: Cc1cc(N[C@@H](CC(C)C)C(=O)NC2CCCC2)nc(NCc2ccccc2C)n1 [TCMDC-134908]
The “% Inhibition” value of the first is higher: 99.38% for the first, -12.42% for the second.

Compared with Cc1cc(N[C@@H](CC(C)C)C(=O)NC2CCCC2)nc(NCC2CCCCC2)n1 [TCMDC-134936], Cc1cc(N[C@@H](Cc2ccccc2)C(=O)NC2CCCC2)nc(NCC2CCCCC2)n1 [TCMDC-134927] is higher in “% Inhibition” value: -32.07% for the first, -16.19% for the second.

First: COc1ccc(C(=O)N2CCC3(CC2)C(=O)N(CC(=O)NC2CCCCC2)CN3c2ccccc2)c(OC)c1 [TCMDC-125169]
Second: O=C(Nc1ccccc1)NC1CCN(CCC2(c3ccc(Cl)c(Cl)c3)COCN(C(=O)c3ccccc3)C2)C1 (stereo not shown) [TCMDC-141759]
The “% Inhibition” value of the first is lower: -35.99% for the first, 59.82% for the second.

Compared with CCN(CC)C(=O)C1CCCN(C(=O)Nc2cc(C(F)(F)F)cc(C(F)(F)F)c2)C1 (stereo not shown) [TCMDC-124042], CC(CN1CCN(C)CC1)C(=O)Nc1ccc(-c2cccc(-c3nc4ccc(C(F)(F)F)cc4[nH]3)c2)cc1 (stereo not shown) [TCMDC-137149] is higher in “% Inhibition” value: -75.6% for the first, 40.39% for the second.

Going from CC(CN1CCN(C)CC1)C(=O)Nc1ccc(-c2cccc(-c3nc4ccc(F)cc4[nH]3)c2)cc1 (stereo not shown) [TCMDC-137143] to CC(CN1CCN(C)CC1)C(=O)Nc1cccc(-c2ccc(-c3nc4ccc(F)cc4[nH]3)cc2)c1 (stereo not shown) [TCMDC-137146], the “% Inhibition” value falls from 97.96% to 77.49%.

Going from CC(CN1CCN(C)CC1)C(=O)Nc1ccc(-c2ccc(-c3nc4ccc(C(F)(F)F)cc4[nH]3)cc2)cc1 (stereo not shown) [TCMDC-137153] to CC(CN1CCN(C)CC1)C(=O)Nc1ccc(-c2ccc(-c3nc4ccc(F)cc4[nH]3)cc2)cc1 (stereo not shown) [TCMDC-136777], the “% Inhibition” value rises from -5.664% to 4.283%.

Going from CC(CN(C)C)C(=O)Nc1ccc(-c2ccc(-c3nc4ccc(F)cc4[nH]3)cc2)cc1 (stereo not shown) [TCMDC-136778] to CC(CN1CCN(C)CC1)C(=O)Nc1cccc(-c2cccc(-c3nc4ccc(F)cc4[nH]3)c2)c1 (stereo not shown) [TCMDC-137145], the “% Inhibition” value rises from 6.212% to 48.07%.
